An excerpt weighted towards active compounds, which were near 22% of everything screened.
LmPK inh: qHTS Assay for Inhibitors of Leishmania Mexicana Pyruvate Kinase (LmPK). Q27686. purified LmPK, Kinase-Glo ATP luminescence, 1 h. Potency, µM (doses to about 57.5 µM), for the others: at the highest dose activity change, negative = inhibition, actives largely listed as inhibitors. 0.37% of 290,000 active; note: potency is the fitted concentration of half-maximal effect; % is set by controls: 0 for no effect and ±100 for the full control effect
Target sequence (Q27686 whole entry, looked up): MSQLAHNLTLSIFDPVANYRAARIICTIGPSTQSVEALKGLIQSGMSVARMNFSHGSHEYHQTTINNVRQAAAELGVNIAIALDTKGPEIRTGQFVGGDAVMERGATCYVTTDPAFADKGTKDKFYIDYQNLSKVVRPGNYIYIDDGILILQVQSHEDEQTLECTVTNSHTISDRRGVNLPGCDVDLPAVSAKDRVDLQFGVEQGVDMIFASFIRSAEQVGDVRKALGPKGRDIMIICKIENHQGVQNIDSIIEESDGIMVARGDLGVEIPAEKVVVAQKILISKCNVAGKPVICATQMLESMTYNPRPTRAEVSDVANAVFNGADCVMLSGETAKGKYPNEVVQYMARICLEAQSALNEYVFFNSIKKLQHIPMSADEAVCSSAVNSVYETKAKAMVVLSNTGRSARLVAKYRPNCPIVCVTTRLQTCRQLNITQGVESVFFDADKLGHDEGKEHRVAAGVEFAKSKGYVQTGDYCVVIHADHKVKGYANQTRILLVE
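Pyruvate kinase activity monitored as ATP production (luciferase luminescence). Conditions: 0.1 nM enzyme, 0.5 mM PEP, 0.1 mM ADP, 1 h, RT; normalized against uninhibited and no-enzyme wells.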
Pf growth 48h: Primary qHTS for delayed death inhibitors of the malarial parasite plastid, 48 hour incubation. P. falciparum luciferase growth in erythrocytes, 48 h. Potency, µM (doses to about 28.7 µM), for the others: at the top dose activity change, negative = inhibition, actives largely listed as inhibitors. 5.9% of 310,000 active; note: potency is the fitted concentration of half-maximal effect; % is set by controls: 0 for no effect and ±100 for the full control effect
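Read-out is firefly luciferase luminescence from an integrated reporter in P. falciparum, so falling signal marks reduced parasite growth. Infected erythrocytes were at 2% hematocrit and 0.1% parasitemia (final) in Albumax-supplemented RPMI 1640.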
Cycloheximide cs: Cycloheximide Counterscreen for Small Molecule Inhibitors of Shiga Toxin; cell reporter, cycloheximide protein synthesis inhibition counterscreen; 12% of 300,000 active; max response, %; in the data active = max response mostly above about 13%, no sharp cut-off; inactive = mostly below about 14%; note: read at 38.3 µM for the half of the compounds with a filed dose; 0% is about no effect
Pf growth 96h: Primary qHTS for delayed death inhibitors of the malarial parasite plastid, 96 hour incubation | P. falciparum luciferase reporter growth, 96 h | Potency, µM (top dose mostly 28.7 µM), for the others: top-dose activity change, negative = inhibition, most hits filed as inhibitors | 6.9% of 320,000 active; note: potency is the fitted concentration of half-maximal effect; % is set by controls: 0 for no effect and ±100 for the full control effect
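Compounds incubated with erythrocytes infected by luciferase-expressing P. falciparum (2% hematocrit, 0.05% parasitemia final) for 96 hours, 37 C in 5% CO2. Growth inhibition scored as decreased luciferase luminescence.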
Shiga inhibitor: A qHTS for Small Molecule Inhibitors of Shiga Toxin | 9.2% of 290,000 active | Vero cells, Shiga toxin protein synthesis inhibition reporter | inhibition, % at 38.7 µM | AID 2315, 2010; in the data active = inhibition mostly above about 28%, no sharp cut-off; inactive = mostly below about 43%; note: 0% is about no effect
The depositor's hits bear a star; i = inactive; ? = inconclusive; / = no result given; [ ] = remark or other dose. Unless noted, calls come from the whole dose curve; as a rule, active = well fitted inhibition curve with a large enough effect; inconclusive = small, poorly fitted or top-dose-only effect, or another doubt; inactive = no such curve, though single readings can be large or run the other way.

SMILES | LmPK inh | Pf growth 48h | Cycloheximide cs | Pf growth 96h | Shiga inhibitor
O=C(Oc1ccc(-c2ccccc2)cc1)N1CCOCC1 | -12.5% | 150.6% | 38.6* | / | 108.7*
COc1cccc(/C=C2\CCc3ccccc3C2=O)c1 | 15.8µM* | 80.2% | 43.5* | i | 60.0*
Clc1ccccc1-c1nc(-c2ccc(Br)o2)no1 | 1.2% | 7.1% | 37.4* | ? | 129.5*
C=CCNC(=S)N/N=C/c1ccc(-c2ccc(Br)cc2)o1 | -0.4% | ? | 13.8 | 58.3% | -7.9
CC(=O)[C@@]1(O)CC[C@H]2[C@@H]3CCC4=CC(=O)CC[C@]4(C)[C@H]3CC[C@@]21C | 1.2% | ? | -1.3 | ? | -8.1
O=C(Nc1ccc(Br)cc1)c1ccc(N2C(=O)C3CC=C(Cl)CC3C2=O)cc1 (stereo not given) | 7.7% | / | -2.2 | -13.9% | -5.3
CCC(O)(CC)C(=O)NN(C(=O)Nc1csc2c1CCCC2)c1ccccc1 | 3.6% | 1.65µM* | -2.4 | 1.31µM* | -1.7
CC1CCCCC1NC(=O)Cn1cc([N+](=O)[O-])ccc1=O (stereo not given) | / | -2.2% | / | -12.4% | /
COc1ccc(C)cc1NC(=O)C(NC(=O)c1cc(OC)c(OC)c(OC)c1)C(C)C (stereo not given) | 1.7% | -34.9% | -1.8 | 13.1µM* | -5.3
C/C(=N\NC(=O)Cc1ccccc1)c1ccc(Br)s1 | -3.4% | 27.4% | 11.4 | 77.8% | -3.4
O=C(NCCCN1CCOCC1)c1ccc(Sc2ccc(Br)cc2)c([N+](=O)[O-])c1 | 0.7% | 3.3% | -3.9 | 14.7µM* | -1.8
C=C(C)CN1CCN(c2ccc(N3C(=O)CCCC3=O)cc2[N+](=O)[O-])CC1 | 13.9% | 70.3% | 2.6 | ? | -7.4
CC[C@@]1(O)C(=O)OCc2c1cc1n(c2=O)Cc2cc3c(CN(C)C)c(O)ccc3nc2-1 | / | 8.49µM* | / | 10.7µM* | /
Cc1ccc(C)n1-n1cnc2sc(-c3ccccc3)cc2c1=O | 1.4% | ? | 14.3* | -4.2% | 19.4
Cc1ccc(O)c(C(=O)/C=C/c2ccc3c(c2)OCCCO3)c1 | -21.0% | 89.0% | 80.8* | ? | 154.8*
CC(C)C(=O)NNC(=O)c1cc2sccc2s1 | 5.9% | 54.4% | 9.7 | -0.3% | 6.4
CC(=O)C(Cc1ccccc1)NC(=O)CN(C)Cc1ccccc1Cl (stereo not given) | 2.6% | ? | 13.7 | ? | -16.1
COCCNC(=O)C(c1ccc(F)cc1)N(Cc1cccs1)C(=O)CCC(=O)Nc1ccccn1 (stereo not given) | 4.6% | 5.7% | -9.3 | 16.1% | 11.2
COC(=O)C1=C(Nc2ccc(C)cc2)C=C(C)C(C(=O)OC)C1c1ccc(OC)cc1 (stereo not given) | 3.9% | 4.15µM* | 5.1 | ? | -11.0
Nc1ncc2c(n1)-c1ccoc1CC2 | 0.1% | -9.2% | 8.6 | -2.3% | -9.0
O=C(CN(C(=O)CNC(=O)c1ccco1)c1ccc2c(c1)OCCO2)NC1CCCC1 | -2.2% | 63.7% | 4.7 | 11.9% | -4.7
O=C(CSc1ccccc1C(=O)O)NCC1CCCCC1 | 0.1% | 16.6% | 1.7 | 94.2% | 16.8
CN(C)CC/C=C1\c2ccccc2COc2ccc(CC(=O)O)cc21 | / | 1.0% | / | 5.8% | /
CN1CCN(c2ccc(Cl)cc2NC(=O)c2ccc(S(=O)(=O)N(C)C)cc2)CC1 | 8.1% | / | 4.7 | 3.29µM* | -10.9
N#CC1=C(N)Oc2c(c(=O)sc3ccccc23)C1c1ccncc1 (stereo not given) | 19.8% | 8.2% | 19.9* | -9.5% | 6.8
SMILES | LmPK inh | Pf growth 48h | Cycloheximide cs | Pf growth 96h | Shiga inhibitor
COc1ccc(-c2nc(N)nc(C(F)(F)F)c2-c2ccccc2OC)c(O)c1 | 4.9% | ? | -3.5 | ? | -7.3
Cc1cccc(CCNS(=O)(=O)c2ccc3c(c2)NC(=O)C(C)S3)c1 (stereo not given) | -2.2% | 22.5% | -2.2 | 94.1% | -6.2
CN(/N=C/c1cc([N+](=O)[O-])ccc1O)c1ccccc1 | -0.4% | 33.7% | 21.9* | ? | 17.0
O=C(Nc1ccnc(-c2cccnc2)n1)c1cccs1 | 0.1% | -8.9% | 0.3 | 0.0% | -7.6
Cc1ccc(C2=NN=C(NC(=O)CSc3nncn3C)SC2)cc1 | -4.7% | ? | 9.3 | 36.0%[5.75 µM] | -2.6
O=C(/C=C/c1ccc(Cl)cc1)NC(=S)Nc1ccc(NC(=O)c2ccco2)cc1 | 4.1% | -13.6% | -5.7 | 14.7µM* | -13.4
COc1cc(OC)cc(OC(=O)C2CCN(C(=O)c3ccc(Cl)cc3)CC2)c1 | / | ? | / | 24.3% | /
CN1C(=O)N(C)C(=O)C2(Cc3cc(NC(=O)c4ccccc4)ccc3N3CCCC32)C1=O (stereo not given) | -3.8% | 9.28µM* | -1.8 | 10.4µM* | -1.6
COc1ccc(CN(C)C(=O)c2cccc(NS(=O)(=O)c3ccccc3)c2)cc1F | 0.9% | ? | -2.4 | 1.3% | -5.9
Cc1c(C#N)c(O)n(CCO)c(=O)c1N=Nc1ccc2c(c1)COC2=O | -5.2% | 22.4% | 26.6* | 8.2% | 31.1
Cc1cc(C)n(-c2nc(Nc3ccccc3)nc(-n3nc(C)cc3C)n2)n1 | 2.5% | ? | 8.5 | -0.3% | -21.6
Cc1csc(NC(=O)c2nn(C)c(C)c2[N+](=O)[O-])n1 | -10.5% | 102.6% | 24.8* | 114.3% | 52.2*
CN(C)CC(=O)Nc1ccc(Oc2ccc(Cl)cc2)cc1 | 1.0% | -15.1% | 1.2 | -0.3%[5.75 µM] | -12.3
N#Cc1c(NCCN)nc(NCc2ccccc2)c2c1CCN(Cc1ccccc1)C2 | -2.4% | 9.28µM* | -6.8 | 70.4% | -11.6
O=C(NC(=S)NCCCN1CCOCC1)c1ccc(Br)cc1 | -1.8% | 0.0% | 21.3* | -6.2% | 25.3
c1ccc(-c2cc3c(N4CCCC4)ncnc3s2)cc1 | 6.0% | 23.4% | 0.1 | -5.3% | 1.3
COc1ccc(C(=O)N2C(=S)NC(=O)/C2=C\c2ccc(C)cc2)cc1 | 0.9% | -2.3% | 22.5* | 163.8% | 21.2
Cc1ccc2nc(-c3ccncc3)cc(C(=O)N3CCOCC3)c2c1 | -1.8% | -16.7% | -2.2 | 10.4µM* | -5.0
O=C(Nc1ncc2c(n1)-c1ccccc1CC2)c1cccs1 | -3.5% | ? | 27.8* | ? | 63.7
COc1cc([N+](=O)[O-])ccc1NC(=S)NNC(=O)CCC(=O)Nc1ccccc1Cl | -10.4% | 58.3% | 32.6* | 23.4% | 28.3*
CC(C)Cn1c(N)c(C(=O)COC(=O)c2ccc(O)cc2O)c(=O)n(C)c1=O | / | -28.4% | / | 9.8% | /
CCOC(=O)c1sc(NC(=O)c2cncc(Br)c2)nc1C | -3.6% | 381.6% | 15.0 | -16.9% | 56.5*
COc1ccc(OC2C(=O)N(Cc3ccc(F)cc3)C2c2cc(OC)c(OC)c(OC)c2)cc1 (stereo not given) | 5.5% | 3.7µM* | 7.3 | 24.6% | 1.9
CCC(C)(O)c1[nH]c2ccc(C(=O)OC)cc2c1C (stereo not given) | -3.2% | 97.3% | 22.4* | 133.6% | 33.6*
Cc1occc1C(=O)NCCCc1ccccc1 | -0.7% | 35.3% | 25.4* | / | 117.3
